Compound activity (PubChem)
E coli Lon inh: E. coli protease La inhibition. P0A9M0. purified E. coli Lon protease, fluorescence polarization. inhibition, % at 7.94 µM. hit rate 0.42% among 360,000. AID 602123; in the data active means inhibition above about 13%, passing the limit was not always enough
Rin1-Abl PPI inh: blocks binding of human Rin1 to Abl; hit rate 0.4% among 360,000; P00519+Q13671; AID 588664; inhibition, % at 7.35 µM; TR-FRET Rin1/Abl binding, biochemical; in the data active means inhibition above about 5%, passing the limit was not always enough
Target sequence (P00519 whole entry, looked up): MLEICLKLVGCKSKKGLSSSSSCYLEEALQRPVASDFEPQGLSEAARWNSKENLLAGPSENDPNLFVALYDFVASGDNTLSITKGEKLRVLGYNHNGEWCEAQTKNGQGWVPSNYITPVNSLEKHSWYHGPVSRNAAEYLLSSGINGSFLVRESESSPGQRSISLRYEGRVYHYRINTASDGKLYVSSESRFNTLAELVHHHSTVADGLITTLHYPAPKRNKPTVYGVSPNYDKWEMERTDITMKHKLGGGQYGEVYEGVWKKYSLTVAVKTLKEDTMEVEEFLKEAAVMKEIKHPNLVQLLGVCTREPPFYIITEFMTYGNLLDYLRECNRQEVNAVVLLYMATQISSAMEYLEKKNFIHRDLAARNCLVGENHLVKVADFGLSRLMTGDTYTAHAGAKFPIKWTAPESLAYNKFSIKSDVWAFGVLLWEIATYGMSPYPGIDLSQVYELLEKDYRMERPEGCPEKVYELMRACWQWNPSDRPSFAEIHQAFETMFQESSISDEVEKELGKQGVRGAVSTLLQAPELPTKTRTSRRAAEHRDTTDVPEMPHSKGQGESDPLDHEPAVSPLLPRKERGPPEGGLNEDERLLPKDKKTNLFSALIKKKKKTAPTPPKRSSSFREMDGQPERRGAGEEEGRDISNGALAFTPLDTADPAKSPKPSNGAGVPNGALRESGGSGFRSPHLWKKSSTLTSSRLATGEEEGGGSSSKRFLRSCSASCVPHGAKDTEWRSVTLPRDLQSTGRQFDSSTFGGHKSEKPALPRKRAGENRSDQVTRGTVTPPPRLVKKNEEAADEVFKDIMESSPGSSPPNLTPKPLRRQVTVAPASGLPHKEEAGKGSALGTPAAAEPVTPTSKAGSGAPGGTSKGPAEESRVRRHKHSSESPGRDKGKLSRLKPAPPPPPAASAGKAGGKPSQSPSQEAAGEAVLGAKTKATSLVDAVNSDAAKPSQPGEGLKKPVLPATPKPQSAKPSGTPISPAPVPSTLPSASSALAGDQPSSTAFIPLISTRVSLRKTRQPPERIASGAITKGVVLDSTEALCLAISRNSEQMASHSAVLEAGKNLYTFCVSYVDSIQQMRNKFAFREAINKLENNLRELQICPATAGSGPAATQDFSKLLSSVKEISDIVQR
Target sequence (Q13671 whole entry, looked up): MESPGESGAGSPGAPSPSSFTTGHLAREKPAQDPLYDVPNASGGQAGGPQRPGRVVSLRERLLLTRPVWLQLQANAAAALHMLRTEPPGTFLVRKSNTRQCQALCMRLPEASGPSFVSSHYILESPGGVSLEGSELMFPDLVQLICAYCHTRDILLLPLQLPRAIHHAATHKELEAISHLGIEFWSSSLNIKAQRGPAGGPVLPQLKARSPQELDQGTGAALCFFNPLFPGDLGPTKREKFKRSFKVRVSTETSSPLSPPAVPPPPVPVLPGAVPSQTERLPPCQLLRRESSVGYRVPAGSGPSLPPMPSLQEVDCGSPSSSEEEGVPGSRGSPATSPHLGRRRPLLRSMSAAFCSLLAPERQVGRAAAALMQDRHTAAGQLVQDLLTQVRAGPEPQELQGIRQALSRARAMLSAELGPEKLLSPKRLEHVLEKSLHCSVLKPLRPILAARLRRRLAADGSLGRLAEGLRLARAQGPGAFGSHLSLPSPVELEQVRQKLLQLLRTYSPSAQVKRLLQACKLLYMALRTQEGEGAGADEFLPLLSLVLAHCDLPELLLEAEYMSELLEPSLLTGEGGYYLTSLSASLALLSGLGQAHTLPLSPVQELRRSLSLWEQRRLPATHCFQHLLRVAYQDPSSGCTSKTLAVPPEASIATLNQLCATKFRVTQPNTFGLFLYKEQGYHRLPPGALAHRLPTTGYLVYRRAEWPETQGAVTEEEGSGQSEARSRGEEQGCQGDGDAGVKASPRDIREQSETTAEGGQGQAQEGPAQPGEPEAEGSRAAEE
PAFAH2 inh: PAFAH2 (human) inhibition. inhibition, % at 3.39 µM. recombinant PAFAH2, FP-rhodamine activity probe, fluorescence polarization. hit rate 0.99% among 340,000. AID 492956;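 active means inhibition above the mean over all tested compounds plus 3 SD, cut at about 30% in these data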;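 further: inhibitors block probe labeling of enzyme so polarization drops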
pPAFAH FP inh: inhibitors of human plasma PAF acetylhydrolase (pPAFAH); inhibition, % at 3.39 µM; recombinant pPAFAH, FP-rhodamine probe fluorescence polarization; Q13093; hit rate 1.5% among 330,000;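 active means inhibition above the mean inhibition across the screen plus 3 SD, cut at about 25% in these data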;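 further: inhibitors block binding of the rhodamine activity-based probe so polarization drops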
PAFAH1B2 FP inh: PAFAH1B2 (human) inhibition | P68402 | recombinant PAFAH1B2, FP-rhodamine activity probe, fluorescence polarization | inhibition, % at 3.39 µM | hit rate 1.2% among 340,000 | AID 492953;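 active means inhibition above the mean of all tested compounds plus 3 SD, cut at about 24% in these data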
PAFAH1B3 FP inh: PAFAH1B3 (human) inhibition | Q15102 | recombinant PAFAH1B3, FP-rhodamine probe, fluorescence polarization | inhibition, % at 3.39 µM | hit rate 0.28% among 340,000;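 active means inhibition above the screen-wide average of all tested compounds plus 3 SD, cut at about 25% in these data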
Rin1 Abl conf: confirmation of inhibitors of human Rin1-Abl interaction; shares compounds with Rin1-Abl PPI inh; TR-FRET Rin1-Abl binding, purified proteins; inhibition, % at 7.35 µM; hit rate 49% among 1,300; AID 602124
GFP quench: counter-screen for Rin1-Abl inhibitors: GFP fluorescence quenchers; shares compounds with Rin1-Abl PPI inh; inhibitors/quenchers counterscreen; inhibition, % at 6.75 µM; hit rate 8.5% among 1,300; AID 602125;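 further: ABL1-eGFP fusion protein alone without its partner RIN1-SBP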
GFP quench dose: quenches GFP in dose response, Rin1-Abl counter-screen. shares compounds with Rin1-Abl PPI inh. GFP fluorescence interference/quenching counterscreen. IC50, µM. 230 tested, under 10 active; call rule not given here;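 further: ABL1-eGFP fusion protein alone without its RIN1 binding partner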
Each line names hits and unclear results; the compound was inactive in the other large screens (follow-up assays come after a bar, where shown). In the library only some 3.1% were active in any assay of this set; here they are far more common. Unless noted, no stated cut-off is given here; in the data, active means inhibition above about 6.5%; inactive means the rest.

COc1cccc(C(=O)Nc2nnc(SCC(=O)NC3CCCC3)s2)c1	none
Cc1ccc2c(COC(=O)CNC(=O)c3ccco3)cc(=O)oc2c1C	none
Cc1cc(=O)n(C2CCS(=O)(=O)C2)[nH]1 (configuration not stated)	Rin1-Abl PPI inh 11.7 (no result: PAFAH2 inh, PAFAH1B2 FP inh, PAFAH1B3 FP inh) | Rin1 Abl conf inactive | GFP quench inactive
O=C(COc1ccc2ccccc2c1)NCC1CCCO1 (configuration not stated)	none (no result: E coli Lon inh, Rin1-Abl PPI inh)
NC(N)=NN=C(c1ccc(F)cc1)c1ccc(C(F)(F)F)cc1	none (no result: pPAFAH FP inh)
COc1ccc(CC(=O)OCC(=O)NC(=O)Nc2ccccc2F)cc1	Rin1-Abl PPI inh 8.9 | Rin1 Abl conf inactive | GFP quench inactive
Cc1nc(C)n(C)c(=O)c1-c1ccccc1	Rin1-Abl PPI inh 39.9 | Rin1 Abl conf inactive | GFP quench inactive
Cc1ccc(S(=O)(=O)NN2C(=O)c3ccccc3NC2c2ccccc2F)cc1 (configuration not stated)	Rin1-Abl PPI inh 12.7 | Rin1 Abl conf inactive | GFP quench inactive
Cc1ccc(/C=C2\S/C(=N/S(=O)(=O)c3cccs3)NC2=O)cc1	none
CCOC(=O)c1sc(=S)n(-c2ccc(OC)cc2)c1C	none (no result: PAFAH2 inh, PAFAH1B2 FP inh, PAFAH1B3 FP inh)
COCCCNC(=O)C1=CCN(S(=O)(=O)c2ccc(C)cc2)CC1	none
Cc1ccc(S(=O)(=O)NCCC(=O)NCCCSc2ccccc2)cc1	none
CC1=NN(c2ccc(Cl)c(C(=O)O)c2)C(=O)C1	Rin1-Abl PPI inh 7.2 | Rin1 Abl conf inactive | GFP quench inactive
CC12CN3CC(C)(CN(C1)C3c1ccccc1F)C2 (configuration not stated)	Rin1-Abl PPI inh 6.1 | Rin1 Abl conf inactive | GFP quench inactive
COC(=O)C1=C[C@@H](C(=O)OC)[C@@H]2C3=C(C(=O)C2(C)C)[C@H](c2ccccc2)[C@@H]2C(=O)N(C)C(=O)[C@@H]2[C@@H]3C1	Rin1-Abl PPI inh 18.6 | Rin1 Abl conf 16.5 | GFP quench inactive
CC1=NN(c2ccc(C(=O)O)c(N)c2)C(=O)C1	Rin1-Abl PPI inh 11.9 | Rin1 Abl conf 7.1 | GFP quench inactive
Cc1ccc(-c2[nH]ncc2CN2CCN(C(=O)c3cccs3)CC2)cc1C	none
CCc1noc(C)c1C(=O)NCCc1ccc(Cl)cc1	none
O=C(O)c1ccc(COc2ccccc2Cl)cc1	Rin1-Abl PPI inh 5.0 | Rin1 Abl conf inactive | GFP quench inactive
Cc1cccc(N(Cc2ccccc2)C(=O)c2ccc(S(C)(=O)=O)cc2)c1	Rin1-Abl PPI inh 8.3 | Rin1 Abl conf inactive | GFP quench inactive
COc1ccc(OC)c(NC(=O)Cc2ccc(NC3=NC4CS(=O)(=O)CC4S3)cc2)c1 (configuration not stated)	Rin1-Abl PPI inh 22.3 | Rin1 Abl conf 26.7 | GFP quench inactive | GFP quench dose inactive
O=C(O)C1CSC(c2ccncc2)N1 (configuration not stated)	none
Cc1cc(C)c(CN2CCN(CCCn3ccc(NC(=O)OCc4ccccc4)nc3=O)CC2)c(C)c1	Rin1-Abl PPI inh 7.9 (no result: pPAFAH FP inh) | Rin1 Abl conf 8.0 | GFP quench inactive
COc1ccc(NS(=O)(=O)c2cc(N)ccc2N2CCOCC2)cc1	Rin1-Abl PPI inh 8.3 | Rin1 Abl conf inactive | GFP quench inactive
CN1CCN(Cc2c(O)ccc3occ(C(=O)c4ccccc4)c23)CC1	none
Nc1[nH]c(C(=O)c2ccccc2)c(-c2ccccc2C(F)(F)F)c1C(=O)NCc1cccc2ccccc12	none (no result: Rin1-Abl PPI inh, PAFAH2 inh, pPAFAH FP inh, PAFAH1B2 FP inh, PAFAH1B3 FP inh)
O=C(NN1C(=O)/C(=C/c2ccc(O)c(O)c2)SC1=S)c1ccccc1	Rin1-Abl PPI inh 7.5 | Rin1 Abl conf 6.6 | GFP quench 12.0
O=C(NCCc1ccc(Cl)cc1)c1ccc(NC2=NC3CS(=O)(=O)CC3S2)cc1 (configuration not stated)	Rin1-Abl PPI inh 7.4 | Rin1 Abl conf 8.1 | GFP quench inactive
COc1cc(C(=O)OCC(=O)Nc2ccc(F)cc2F)cc(OC)c1OC	none
CCOC(=O)c1ccc(NC(=O)CSc2nc3cccnc3n2C)cc1	Rin1-Abl PPI inh 9.9 | Rin1 Abl conf inactive | GFP quench inactive
COc1ccc(NC(=O)Nc2cccc3c2O[C@H](CN(C)C(=O)Nc2ccc(OC)cc2)[C@@H](C)CN([C@H](C)CO)C3=O)cc1	none
O=C(Nc1ccn(CCCN2CCC(N3CCOCC3)CC2)c(=O)n1)OCc1ccccc1	Rin1-Abl PPI inh 10.7 (no result: PAFAH2 inh, pPAFAH FP inh, PAFAH1B2 FP inh, PAFAH1B3 FP inh) | Rin1 Abl conf 6.9 | GFP quench inactive
COc1ccc(C(=O)CC(C#N)c2ccc3c(c2)OCO3)cc1OC (configuration not stated)	Rin1-Abl PPI inh 11.0 (no result: PAFAH2 inh, pPAFAH FP inh, PAFAH1B2 FP inh, PAFAH1B3 FP inh) | Rin1 Abl conf inactive | GFP quench inactive
NS(=O)(=O)c1ccc(N=Nc2ccc(O)c3ncccc23)cc1	Rin1-Abl PPI inh 11.3, pPAFAH FP inh 26.8 | Rin1 Abl conf inactive | GFP quench 12.7
CN(C)CCNC(=O)c1cccc(S(=O)(=O)Nc2ccc(F)cc2)c1	Rin1-Abl PPI inh 9.2, pPAFAH FP inh 25.3 | Rin1 Abl conf inactive | GFP quench inactive
Cc1oc2nc(SCCCC(=O)NCCO)nc(N)c2c1C	Rin1-Abl PPI inh 36.0 | Rin1 Abl conf 42.1 | GFP quench inactive | GFP quench dose inactive
CN1CCN(C(=O)c2cccc(-c3cc(O)c4ncccc4c3)c2)CC1	Rin1-Abl PPI inh 26.3 | Rin1 Abl conf 33.5 | GFP quench 7.4
O=C(CNC(=O)c1ccccc1)OCCCOC(=O)CNC(=O)c1ccccc1	none
CCO/C=N/Nc1nc(C(F)(F)F)nc2c1cnn2Cc1ccccc1	none
COC(=O)c1ccccc1NC(=O)CSc1nnc(-c2ccncc2)o1	Rin1-Abl PPI inh 16.0 | Rin1 Abl conf 16.1 | GFP quench inactive
CN(C(=O)c1ccc(NC(=O)Cc2cccc(NC(=O)C3CCN(C(=O)C4CC4)CC3)c2)cc1)C1CC1	none (no result: pPAFAH FP inh)
O=C(Cc1ccc(NC2=NC3CS(=O)(=O)CC3S2)cc1)NCc1ccccc1Cl (configuration not stated)	Rin1-Abl PPI inh 16.2 | Rin1 Abl conf 16.4 | GFP quench inactive
C=CCc1ccccc1Oc1cc(OC)nc(N)n1	none (no result: pPAFAH FP inh)
CCCSc1nnc(CSc2nc(C)cc(C)n2)n1C	Rin1-Abl PPI inh 19.8 | Rin1 Abl conf 14.8 | GFP quench inactive
COCCNC(=O)C1(C)CCN(Cc2ccc(C(C)C)cc2)C1 (configuration not stated)	none (no result: PAFAH2 inh, pPAFAH FP inh, PAFAH1B2 FP inh, PAFAH1B3 FP inh)
COc1cccc(C(NC(C)=O)c2nc(-c3ccoc3)cs2)c1 (configuration not stated)	none (no result: PAFAH2 inh, pPAFAH FP inh, PAFAH1B2 FP inh, PAFAH1B3 FP inh)
COc1cc(/C=N/NC(=O)CSc2ccccn2)ccc1OC(C)C	Rin1-Abl PPI inh 16.5 (no result: PAFAH2 inh, PAFAH1B2 FP inh, PAFAH1B3 FP inh) | Rin1 Abl conf 25.5 | GFP quench inactive | GFP quench dose inactive
